{
  "source": "PubChem BioAssay (NCATS)",
  "key": {"[1]": {"target": "Pyruvate kinase PKM (Homo sapiens) (UniProt P14618)", "sequence (P14618 whole entry, looked up)": "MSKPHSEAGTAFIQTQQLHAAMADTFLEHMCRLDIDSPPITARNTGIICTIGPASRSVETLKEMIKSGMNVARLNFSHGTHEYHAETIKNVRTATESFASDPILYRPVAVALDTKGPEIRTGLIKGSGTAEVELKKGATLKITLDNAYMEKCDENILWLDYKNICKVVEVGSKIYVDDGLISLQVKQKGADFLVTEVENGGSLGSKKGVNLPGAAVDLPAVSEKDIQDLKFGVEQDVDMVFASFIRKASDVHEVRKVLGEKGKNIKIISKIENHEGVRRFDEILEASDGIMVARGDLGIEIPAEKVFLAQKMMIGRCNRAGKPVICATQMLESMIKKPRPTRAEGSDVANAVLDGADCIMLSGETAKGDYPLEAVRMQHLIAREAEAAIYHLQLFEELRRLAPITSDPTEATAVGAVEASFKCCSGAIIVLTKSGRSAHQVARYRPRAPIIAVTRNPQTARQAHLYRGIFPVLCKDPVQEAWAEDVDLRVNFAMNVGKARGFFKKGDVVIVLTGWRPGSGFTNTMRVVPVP", "assay": "qHTS Assay for Activators of Human Muscle Pyruvate Kinase (AID 954; active = well fitted curve in the direction sought with a large enough effect, not every such curve was filed as active)", "settings": "purified human muscle pyruvate kinase, luciferase-coupled luminescence, 1 h; series mostly up to 57.5 µM", "outline": "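Compound pinned into substrate mix (0.5 mM PEP, 0.1 mM ADP), then 0.1 nM PKM2 added; 1 h, RT. Stop/detection luciferase reagent added, luminescence read. Normalized to no-inhibition and no-enzyme or reference-inhibitor controls.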"}, "[2]": {"target": "Pyruvate kinase (Leishmania mexicana) (UniProt Q27686)", "sequence (Q27686 2-499 E452W)": "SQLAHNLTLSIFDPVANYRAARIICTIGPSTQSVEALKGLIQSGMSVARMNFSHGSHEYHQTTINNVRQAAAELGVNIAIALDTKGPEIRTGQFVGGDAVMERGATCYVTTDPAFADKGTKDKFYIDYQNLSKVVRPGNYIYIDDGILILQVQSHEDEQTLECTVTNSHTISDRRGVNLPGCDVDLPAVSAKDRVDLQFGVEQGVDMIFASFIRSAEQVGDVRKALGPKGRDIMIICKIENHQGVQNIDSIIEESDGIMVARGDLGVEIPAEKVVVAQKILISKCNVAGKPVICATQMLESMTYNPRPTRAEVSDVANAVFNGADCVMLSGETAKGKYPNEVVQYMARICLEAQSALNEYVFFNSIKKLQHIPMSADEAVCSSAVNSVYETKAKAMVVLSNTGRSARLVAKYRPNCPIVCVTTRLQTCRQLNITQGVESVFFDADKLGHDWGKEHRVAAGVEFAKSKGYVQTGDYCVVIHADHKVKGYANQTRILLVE", "assay": "qHTS Validation Assay for Activators of Leishmania Mexicana Pyruvate Kinase (AID 959)", "settings": "purified L. mexicana pyruvate kinase, enzyme activity; series mostly up to 57.5 µM", "outline": "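An endpoint luciferase assay: 0.2 nM LmPYK E451W turns over 0.5 mM PEP with 0.1 mM ADP for 1 h at room temperature, pH 7.2, before PKLight addition. Values are normalized to DMSO-only wells.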"}, "[3]": {"assay": "MultiTox-Fluor Cytotoxicity Assay - LYMP1-001 - Live Cells (AID 947)", "settings": "LYMP1-001 lymphoblastoid cells, live-cell protease fluorescence viability; series mostly up to 92.2 µM"}, "[4]": {"assay": "Cell Viability - LYMP1-002 - Assay at 16 hr (AID 948)", "settings": "LYMP1-002 lymphoblastoid cell viability; series mostly up to 92.2 µM", "outline": "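ATP luminescence (CellTiter-Glo) was measured after 16 hr compound exposure at 37 C of 2500 lymphoblastoid LYMP1-002 cells per well. Concentration-response curves were fitted with the Hill equation to give AC50.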"}, "[5]": {"assay": "MultiTox-Fluor Cytotoxicity Assay - LYMP1-002 - Live Cells (AID 955)", "settings": "LYMP1-002 lymphoblastoid live-cell protease fluorescence viability; series mostly up to 46.1 µM", "outline": "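Cells were seeded at 2500 per well and incubated 5 hr. Compounds were then added for 16 hr at 37 C, followed by MultiTox-Fluor reagent for 60 min at room temperature and fluorescence reading of viable-cell protease signal.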"}, "[6]": {"assay": "MultiTox-Fluor Cytotoxicity Assay - LYMP1-002 - Dead Cells (AID 960); note: nearly all actives have a fitted effect of over 60% in size", "settings": "LYMP1-002 lymphoblastoid cells, dead-cell protease fluorescence; series mostly up to 46.1 µM", "outline": "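Cells were plated, rested 5 hr, then treated with compound dilution series for 16 hr at 37 C. After adding substrate reagent and 60 min at room temperature, dead-cell protease fluorescence gave concentration-response curves fitted by the Hill equation.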"}, "[7]": {"assay": "MultiTox-Fluor Cytotoxicity Assay - LYMP1-003 - Dead Cells (AID 961); note: nearly all actives have a fitted effect of over 70% in size", "settings": "LYMP1-003 lymphoblastoid cells, dead-cell protease fluorescence; series mostly up to 92.2 µM", "outline": "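LYMP1-003 human lymphoblastoid cells (2500/well) exposed to compound 16 h at 37 C in complete medium; dead-cell protease read with bis-AAF-R110 fluorescence (Ex/Em 485/520) after 60 min at room temperature. Normalized to DMSO and 15 uM tetraoctylammonium bromide; AC50 from Hill fit.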"}, "[8]": {"assay": "MultiTox-Fluor Cytotoxicity Assay - LYMP1-003 - Live Cells (AID 962);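 note: cytotoxic hits lower the live-cell protease signal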", "settings": "LYMP1-003 lymphoblastoid cells, MultiTox-Fluor live-cell protease fluorescence; series mostly up to 92.2 µM", "outline": "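Acute cytotoxicity is scored as a drop in live-cell protease activity in human lymphoblastoid LYMP1-003 cells after 16 hr compound exposure at 37 C. AC50 values come from Hill-equation modelling of concentration-response data.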"}, "[9]": {"assay": "Cell Viability - LYMP1-003 - Assay at 24 hr (AID 963)", "settings": "LYMP1-003 lymphoblastoid cell viability; series mostly up to 92.2 µM", "outline": "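Cytotoxicity is scored as a concentration-dependent fall in ATP-linked luciferase signal in human lymphoblastoid LYMP1-003 cells treated 24 hr at 37 C in complete culture medium.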"}, "[10]": {"assay": "Cell Viability - LYMP1-003 - Assay at 40 hr (AID 964); note: nearly all actives have a fitted effect of over 60% in size", "settings": "LYMP1-003 lymphoblastoid viability; series mostly up to 92.2 µM", "outline": "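Luminescent ATP signal (CellTiter-Glo) served as the viability read-out after 40 hr compound treatment of human lymphoblastoid LYMP1-003 cells at 37 C. Decreases in ATP were fitted with the Hill equation to give AC50.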"}, "[11]": {"assay": "Cell Viability - LYMP2-003 (AID 965); note: nearly all actives have a fitted effect of over 50% in size", "settings": "LYMP2-003 lymphoblastoid cell viability; series mostly up to 92.2 µM", "outline": "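CellTiter-Glo luminescence quantified ATP loss after 24 h compound treatment of LYMP2-003 lymphoblastoid cells at 37 C. Titration series were fitted with the standard Hill equation to give AC50.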"}, "[12]": {"assay": "Cell Viability - LYMP2-004 (AID 966); note: nearly all actives have a fitted effect of over 65% in size", "settings": "LYMP2-004 lymphoblastoid cell viability, qHTS; series mostly up to 92.2 µM", "outline": "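qHTS cytotoxicity: human lymphoblastoid line, 24 hr compound treatment, 37 C, complete medium. Viability read as cellular ATP via luciferase luminescence; tetraoctylammonium bromide served as positive control.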"}, "[13]": {"assay": "Cell Viability - LYMP2-005 (AID 967)", "settings": "LYMP2-005 lymphoblastoid cell viability; series mostly up to 92.2 µM", "outline": "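LYMP2-005 human lymphoblastoid cells (2500/well) were treated with compounds for 24 h at 37 C. Intracellular ATP was then measured by CellTiter-Glo luminescence after 30 min at room temperature. AC50 values came from Hill-equation fits of qHTS concentration-response data.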"}, "[14]": {"assay": "Cell Viability - LYMP2-009 (AID 968); note: nearly all actives have a fitted effect of over 55% in size", "settings": "LYMP2-009 lymphoblastoid cell viability; series mostly up to 92.2 µM"}, "[15]": {"assay": "Cell Viability - LYMP2-011 (AID 969); note: nearly all actives have a fitted effect of over 60% in size", "settings": "LYMP2-011 lymphoblastoid cells viability; series mostly up to 92.2 µM", "outline": "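In this qHTS cytotoxicity format, compounds are tested across concentrations on human lymphoblastoid cells in complete medium for 24 hours at 37 C. Viability is taken as cellular ATP measured by luciferase luminescence.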"}, "[16]": {"assay": "Cell Viability - LYMP2-013 (AID 970); note: nearly all actives have a fitted effect of over 55% in size", "settings": "LYMP2-013 lymphoblastoid cells viability; series mostly up to 92.2 µM", "outline": "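Cytotoxicity is scored as a concentration-dependent drop in intracellular ATP in human lymphoblastoid cells after 24 hr compound exposure at 37 C. ATP is quantified by luciferase luminescence, and AC50 values come from Hill-equation modeling.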"}, "[17]": {"assay": "Cell Viability - LYMP2-015 (AID 971); note: nearly all actives have a fitted effect of over 55% in size", "settings": "LYMP2-015 lymphoblastoid cell viability; series mostly up to 92.2 µM", "outline": "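Cells are seeded at 2500 per well and incubated 5 hr at 37 C. Compounds are added across a concentration series for 24 hr at 37 C. CellTiter-Glo is added, and luminescence is read after 30 min at room temperature.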"}, "[18]": {"assay": "Cell Viability - LYMP2-017 (AID 972); note: nearly all actives have a fitted effect of over 55% in size", "settings": "LYMP2-017 lymphoblastoid cell viability; series mostly up to 92.2 µM", "outline": "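Cytotoxicity is scored as a concentration-dependent drop in cellular ATP in a human lymphoblastoid line after 24 hr treatment at 37 C. Values are AC50s from Hill-equation modelling.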"}, "[19]": {"assay": "Cell Viability - LYMP2-019 (AID 973); note: nearly all actives have a fitted effect of over 55% in size", "settings": "LYMP2-019 lymphoblastoid cell line viability; series mostly up to 92.2 µM", "outline": "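Cytotoxicity is scored as a concentration-dependent drop in cellular ATP after cells (2500/well) receive compound for 24 hr at 37 C. Tetraoctylammonium bromide serves as positive control.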"}, "[20]": {"assay": "Cell Viability - LYMP2-021 (AID 974); note: nearly all actives have a fitted effect of over 55% in size", "settings": "LYMP2-021 lymphoblastoid cells viability; series mostly up to 92.2 µM", "outline": "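Loss of cellular ATP, measured with a luciferase-based CellTiter-Glo readout, serves as the toxicity signal in human lymphoblastoid cells treated for 24 hours at 37 C. Potency is reported as AC50 from a standard Hill model.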"}},
  "note": "Inconclusive results are not listed. A call without a number means that no potency is given here. Active and inactive are the calls of the source. Unless noted, calls come from the whole dose curve; as a rule, active = well fitted curve in the direction sought with a large enough effect; inconclusive = small, poorly fitted or top-dose-only effect, or another doubt; inactive = no such curve, though single readings can be large; an effect the other way counts as inactive or inconclusive.",
  "data": [
    {"compound": "C1COC(NC(C2CC2)C2CC2)=N1", "values": [
      {"measurement": "outcome", "setting": "[1]", "value": "inactive"}
    ]},
    {"compound": "CC(C)NCC(O)COc1ccc(COCCOC(C)C)cc1", "note": "(configuration not stated)", "values": [
      {"measurement": "outcome", "setting": "[1]", "value": "inactive"}
    ]},
    {"compound": "O=NN(CCCl)C(=O)NCCCl", "values": [
      {"measurement": "outcome", "setting": "[1]", "value": "inactive"}
    ]},
    {"compound": "C[C@]12CCC(=O)C=C1CC[C@@H]1[C@@H]2[C@@H](O)C[C@@]2(C)[C@H]1CC[C@]2(O)C(=O)CO", "values": [
      {"measurement": "outcome", "setting": "[1]", "value": "inactive"}
    ]},
    {"compound": "Cc1oncc1C(=O)Nc1ccc(C(F)(F)F)cc1", "values": [
      {"measurement": "outcome", "setting": "[1]", "value": "inactive"}
    ]},
    {"compound": "NC[C@H](O)c1ccc(O)c(O)c1", "values": [
      {"measurement": "outcome", "setting": "[1]", "value": "inactive"}
    ]},
    {"compound": "CCCCNc1cc(C(=O)O)cc(S(N)(=O)=O)c1Oc1ccccc1", "values": [
      {"measurement": "outcome", "setting": "[1]", "value": "inactive"}
    ]},
    {"compound": "Nc1ccc(S(=O)(=O)Nc2ccnn2-c2ccccc2)cc1", "values": [
      {"measurement": "outcome", "setting": "[1]", "value": "inactive"}
    ]},
    {"compound": "CN1CCN(CCCN2c3ccccc3Sc3ccc(C(F)(F)F)cc32)CC1", "values": [
      {"measurement": "outcome", "setting": "[1]", "value": "inactive"}
    ]},
    {"compound": "OC(CN1CCC(Cc2ccc(F)cc2)CC1)c1ccc(Cl)cc1", "note": "(configuration not stated)", "values": [
      {"measurement": "outcome", "setting": "[1]", "value": "inactive"}
    ]},
    {"compound": "Nc1nc2ccc(OC(F)(F)F)cc2s1", "values": [
      {"measurement": "outcome", "setting": "[1]", "value": "inactive"},
      {"measurement": "outcome", "setting": "[2]", "value": "inactive"}
    ]},
    {"compound": "CCOC(=O)N1CCC(=C2c3ccc(Cl)cc3CCc3cccnc32)CC1", "values": [
      {"measurement": "outcome", "setting": "[1]", "value": "inactive"}
    ]},
    {"compound": "NC(N)=NC(=O)c1nc(Cl)c(N)nc1N", "values": [
      {"measurement": "outcome", "setting": "[3]", "value": "inactive"},
      {"measurement": "outcome", "setting": "[4]", "value": "inactive"},
      {"measurement": "outcome", "setting": "[1]", "value": "inactive"},
      {"measurement": "outcome", "setting": "[5]", "value": "inactive"},
      {"measurement": "outcome", "setting": "[6]", "value": "inactive"},
      {"measurement": "outcome", "setting": "[7]", "value": "inactive"},
      {"measurement": "outcome", "setting": "[8]", "value": "inactive"},
      {"measurement": "outcome", "setting": "[9]", "value": "inactive"},
      {"measurement": "Potency", "setting": "[10]", "value": "inactive"},
      {"measurement": "outcome", "setting": "[11]", "value": "inactive"},
      {"measurement": "outcome", "setting": "[12]", "value": "inactive"},
      {"measurement": "outcome", "setting": "[13]", "value": "inactive"},
      {"measurement": "outcome", "setting": "[14]", "value": "inactive"},
      {"measurement": "outcome", "setting": "[15]", "value": "inactive"},
      {"measurement": "outcome", "setting": "[16]", "value": "inactive"},
      {"measurement": "outcome", "setting": "[17]", "value": "inactive"},
      {"measurement": "outcome", "setting": "[18]", "value": "inactive"},
      {"measurement": "outcome", "setting": "[19]", "value": "inactive"},
      {"measurement": "outcome", "setting": "[20]", "value": "inactive"}
    ]},
    {"compound": "Nc1nc2c(ncn2COCCO)c(=O)[nH]1", "values": [
      {"measurement": "outcome", "setting": "[1]", "value": "inactive"}
    ]},
    {"compound": "N=c1nc(N2CCCCC2)cc(N)n1O", "values": [
      {"measurement": "outcome", "setting": "[1]", "value": "inactive"}
    ]},
    {"compound": "NCCc1ccc(O)c(O)c1", "values": [
      {"measurement": "outcome", "setting": "[1]", "value": "inactive"}
    ]},
    {"compound": "CC(C)(Sc1ccc(CCN(CCCCC2CCCCC2)C(=O)NC2CCCCC2)cc1)C(=O)O", "values": [
      {"measurement": "outcome", "setting": "[1]", "value": "inactive"}
    ]},
    {"compound": "NNCCc1ccccc1", "values": [
      {"measurement": "outcome", "setting": "[1]", "value": "inactive"}
    ]}
  ]
}
